mHTT CaM bind: mHTT-calmodulin interaction abrogation; P42858; AlphaScreen His-mHTT/GST-CaM binding, luminescence; inhibition, % at 15 µM; 3.6% of 190,000 active;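 further: 0% = both proteins with DMSO and 100% = one protein alone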
Pf apPOL block: Pf-apPOL DNA polymerase inhibition | Recombinant Pf-apPOL, molecular beacon fluorescence, 1.5 h | inhibition, % at 10 µM | 0.25% of 210,000 active
Active calls of the source: *; . = no result given. The list is not random: actives were taken first. Their share in the collection is about 3.5%. No stated cut-off is given here; in the data, active means inhibition above about 50%; inactive means the rest.

SMILES | mHTT CaM bind | Pf apPOL block
CC(/C=C1\N=C(c2cccc(Cl)c2)OC1=O)=C\c1ccccc1 | 19 | 6
CC(=O)c1c(C(C)=O)c(C)n(-c2cc(Br)ccc2O)c1C | 24 | -1
O=C(c1ccc(F)c(F)c1)N1CCCN(Cc2nc3ccc(Cl)cc3o2)CC1 | 60* | -7
COc1ccccc1C1SCCN1S(=O)(=O)c1ccc([N+](=O)[O-])cc1 (centres undefined) | -2 | 1
COc1ccc(CC(=O)NCCC(C)C)cc1 | -4 | -5
COc1cc(OC)c(NC(=O)C2CCN(c3cc(=O)n(C)c(=O)n3C)CC2)cc1Cl | 59* | -2
O=C(Nc1nc(-c2ccccc2)cs1)c1ncn[nH]1 | 24 | -1
Cc1c(C)n(CC(O)CNc2ccc(Cl)cc2)c2ccccc12 (centres undefined) | 100* | 2
CCCN1CCc2nc(Nc3ccccc3OC)ncc2C1 | 1 | 96*
O=C(NCc1ccncc1)C1CCc2sc(C(=O)N3CCCCC3)cc2C1 (centres undefined) | 0 | 0
CC(C)(C)NC(=O)C1(n2cccc2)CCCCC1 | 3 | -7
COc1cc(C=Nc2ccc(C)cc2O)ccc1O | 77* | -4
Cc1ccc(C(=O)N2C(C)CCCC2C)c(Cl)c1 (centres undefined) | -5 | 8
N#Cc1c(Oc2cccnc2)ccc([N+](=O)[O-])c1Oc1cccnc1 | . | 0
Cn1cc(-c2nc(C(=O)NCc3ccc(F)c(Cl)c3)cs2)c2cccnc21 | 100* | 2
CCN(CC)C(=O)c1c[nH]c2ccc(S(=O)(=O)N3CCc4ccccc43)cc2c1=O | 9 | -10
CN(C)c1nc2cc(C(=O)NC3CC3)sc2n1-c1ccccc1 | 0 | 0
Cn1c(N2CCC(C(=O)NCc3cccs3)CC2)cc(=O)n(C)c1=O | 40 | -2
COc1cccc(-c2noc(C3CCCN3C(=O)Nc3cccc(Cl)c3)n2)c1 (centres undefined) | -8 | -2
CNC(=O)C1CCc2sc(C(=O)N3CCC(C)CC3)cc2C1 (centres undefined) | 2 | -3
Cc1cc(C(=O)NCc2cc(F)cc(F)c2)nc2cc(-c3cccs3)nn12 | -15 | -4
COc1ncc(C(=O)N2CCN(c3ccccc3C)CC2)cn1 | 0 | -1
COC(=O)c1cnc2nc(C)ccc2c1Nc1ccc(OC)cc1 | 13 | 2
Cc1nc(-c2cccc(NC(=O)c3cccc([N+](=O)[O-])c3)c2)cs1 | 7 | -4
CCc1onc(C)c1C1CCCN1C(=O)Nc1ccc(C(=O)OC)cc1 (centres undefined) | 1 | 8
SMILES | mHTT CaM bind | Pf apPOL block
COc1ccc(NC(c2cccnc2)c2ccc3cccnc3c2O)cc1 (centres undefined) | 99* | -3
O=S(=O)(c1cccc(C(F)(F)F)c1)N1CCC(CN2CCCCCC2)CC1 | 98* | -1
O=C(c1ccc2ncccc2c1)N1CCc2nc3cc(-c4ccccc4)[nH]n3c(=O)c2C1 | 99* | 96*
COc1cccc(C(=O)N2CCN(c3cc(Cl)ccc3C)CC2)c1OC | 100* | 0
Cc1nn(C)c(-c2nc(-c3ccc(Br)o3)no2)c1Cl | -5 | .
CCn1cnnc1C1CCCCN1C(=O)CCc1c[nH]c2ccccc12 (centres undefined) | 56* | 0
CC1=NOC(=O)/C1=C/c1ccccc1OCc1ccccc1Cl | 4 | -2
c1ccc(-c2nnc(-c3ccccn3)nc2-c2ccccc2)cc1 | 44 | -2
Cc1ccc(C)c(NS(=O)(=O)c2cccc([N+](=O)[O-])c2)c1 | 3 | -1
Cn1ncc(N2CCCC(C(=O)NCCCN3CCCCC3)C2)cc1=O (centres undefined) | -2 | -3
O=C(NCCc1ccccc1)N1CCCC1c1ccc(Cl)cc1 (centres undefined) | 0 | -4
Cc1ccc(C(=O)N/C(=C\c2ccco2)C(=O)N2CCN(c3ccccn3)CC2)cc1C | 70* | -5
COc1ccc(-c2noc(C3CCCN3C(=O)Nc3cccc(SC)c3)n2)cc1 (centres undefined) | 6 | -3
COc1ccc(OC)c(NC(NC(=O)c2ccco2)C(=O)c2ccc(Cl)cc2)c1 (centres undefined) | 67* | -6
COC(=O)N1C/C=C\C(c2ccc(OC)cc2)N(Cc2ccc(F)cc2)C(=O)C1 (centres undefined) | 26 | -2
